From PubChem
In the library only some 0.56% were active in any assay of this set; here they are far more common.
PKM2 activator: increases activity of human pyruvate kinase M2; P14618; purified PKM2, Kinase-Glo ATP luminescence, activation; response scale: 0% is enzyme alone, no compound; Potency, µM (series often up to 57.5 µM), for the others: at the highest dose activation, actives largely listed as activators; 0.34% of 260,000 active; AID 1631; also: potency is read from the fitted curve at half-maximal effect; % is scaled to controls: 0 for no effect and ±100 for the full control effect; nearly all actives have a fitted effect of over 55% in size
Target sequence (P14618 whole entry, looked up): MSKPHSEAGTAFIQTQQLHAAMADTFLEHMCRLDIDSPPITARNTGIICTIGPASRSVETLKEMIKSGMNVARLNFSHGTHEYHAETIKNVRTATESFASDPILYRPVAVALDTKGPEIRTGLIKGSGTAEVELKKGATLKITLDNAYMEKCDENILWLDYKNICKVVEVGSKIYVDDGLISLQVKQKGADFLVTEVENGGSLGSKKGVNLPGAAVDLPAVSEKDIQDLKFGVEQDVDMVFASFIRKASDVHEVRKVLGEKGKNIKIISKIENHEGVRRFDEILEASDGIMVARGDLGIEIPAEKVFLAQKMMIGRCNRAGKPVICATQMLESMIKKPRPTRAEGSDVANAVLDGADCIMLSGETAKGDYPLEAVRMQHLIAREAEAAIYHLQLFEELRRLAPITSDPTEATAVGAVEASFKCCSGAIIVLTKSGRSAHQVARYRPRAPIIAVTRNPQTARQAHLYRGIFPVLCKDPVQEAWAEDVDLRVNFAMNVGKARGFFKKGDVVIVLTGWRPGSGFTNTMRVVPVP
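Kinase-Glo luminescence reports ATP generated from ADP (0.1 mM) and PEP (0.5 mM) by purified hPK-M2 after 1 h at room temperature, pH 7.2 imidazole buffer; intermediate enzyme activity allows detecting inhibitors and activators.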
Tb PFK block: T. brucei PFK enzyme inhibition; O15648; T. brucei PFK, ADP-Glo luminescence; Potency, µM (titrated, usually from 57.5 µM), for inactives: top-dose activity, negative = inhibition, actives largely listed as inhibitors; 0.17% of 330,000 active; AID 485367;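 also: potency is read from the fitted curve at half-maximal effect; 0% = uninhibited 1x PFK enzyme wells and -100% = no-enzyme wells; nearly all actives have a fitted effect of over 60% in size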
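In TEA buffer at pH 8.0 with 5 mM MgCl2, enzyme (1.25 nM) converted F6P (0.5 mM) and ATP (0.1 mM) for 45 min at room temperature. ADP product was read by luciferase luminescence.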
GALK inhibitor: galactokinase (human) inhibition | P51570 | Potency, µM (series often up to 57.5 µM), inactives show at the highest dose activity change, negative = inhibition, usual class: inhibitors | AID 1868 | 0.007% of 270,000 active | Purified GALK, Kinase-Glo residual ATP luminescence; also: potency is read from the fitted curve at half-maximal effect; % is scaled to controls: 0 for no effect and ±100 for the full control effect
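The enzyme phosphorylates galactose (100 uM) using ATP (35 uM); inhibition is detected as higher residual ATP, quantified by bioluminescence after 1 h reaction at room temperature, pH 8.0.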
KinaseGlo FLuc: Kinase-Glo luciferase inhibition (counter-screen); Q27757; Kinase-Glo luciferase, ATP luminescence, 8 min; Potency, µM (titrated, usually from 38.3 µM), inactives show at the highest dose activity change, negative = inhibition, most hits filed as inhibitors; 0.28% of 200,000 active; AID 1379; also: potency is read from the fitted curve at half-maximal effect; % is scaled to controls: 0 for no effect and ±100 for the full control effect; nearly all actives have a fitted effect of over 60% in size
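Kinase-Glo luciferase light output from ATP and luciferin was measured with 10 uM ATP, within the enzyme's linear range. Buffer: 50 mM imidazole pH 7.2, 50 mM KCl, 7 mM MgCl2, 0.01% Tween 20, 0.05% BSA; luminescence read after 8 min at ambient temperature.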
CBFb-RUNX1 inh: blocks binding between human CBF-beta and RUNX1. Q01196+Q13951. AID 1477. Potency, µM (doses to about 59.8 µM), for the others: top-dose activity, negative = inhibition, most hits filed as inhibitors. 230,000 tested, under 10 active. AlphaScreen CBFb-His/RUNX1-biotin binding, biochemical; also: % of control where 0% means no effect
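CBFb-His/RUNX1-biotin, 30 nM each, preincubated 20 min RT; compound 15 min RT; Ni + streptavidin beads 50 ng each, 90 min RT; AlphaScreen read.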
Numbers without * were called inactive; ? = inconclusive; . = not tested or not shown; [ ] = dose if it differs, or a comment. Calls follow the shape of the dose curve; as a rule, active = well fitted curve in the direction sought with a large enough effect; inconclusive = small, poorly fitted or top-dose-only effect, or another doubt; inactive = no such curve, though single readings can be large; an effect the other way counts as inactive or inconclusive.

SMILES | PKM2 activator | Tb PFK block | GALK inhibitor | KinaseGlo FLuc | CBFb-RUNX1 inh
O=C(NCc1cccs1)C1CCN(S(=O)(=O)c2ccccc2F)CC1 | 14µM* | 3% | -2% | . | 2%
COc1ccc(S(=O)(=O)N2CCC(NC(=O)OCc3c(Cl)cccc3Cl)CC2)cc1 | ? | -8% | -3% | 3% | 11%
CSc1nc(N)nc(SCC(=O)C(C)(C)C)c1C#N | 1% | 3% | 3% | 3% | 0%
C[C@H]1Cc2c(COc3ccccc3)nc3c(c2CO1)CN(C(=O)C1CC1)CC3 | -1%[11.5 µM] | . | . | -3%[7.66 µM] | -4%[13.1 µM]
COc1ccc(OC)c(C2=Nn3c(nnc3-c3ccccc3C)SC2)c1 | . | . | . | . | 13%
C[C@@]12C[C@H](O)C3[C@H](CCC4=CC(=O)CC[C@]43C)[C@H]1CC[C@@H]2c1csc(N)n1 (stereo not given in full) | . | . | . | 1%[7.66 µM] | .
O=C(c1ccc(Cc2nc3ccccc3[nH]2)cc1)N1CCOCC1 | . | . | . | -1% | .
CCN1C=CC(=C2C(=O)c3ccccc3C2=O)C=C1 | -35% | ? | 5% | 5µM* | 0%
O[C@@H](c1cc([C@@]23C[C@H]4CC[C@@H]2C[C@H](C4)C3)nc2c(Cl)cc(Cl)cc12)C1CCCCN1 (stereo not given in full) | . | . | . | -9%[7.66 µM] | .
Cc1ccc(-n2nc(-c3cccnc3)cc2C(=O)N2CCOCC2)c(C)c1 | 0% | -9% | 0% | 20% | -3%
COC(=O)C1=C(C(=O)OC)[C@@H]2Nc3ccccc3[C@@]23C[C@@H](C(=O)OC)N(S(=O)(=O)c2cccs2)C3=N1 | 0%[11.5 µM] | . | . | -7%[7.66 µM] | 20%[13.1 µM]
CSc1ccccc1NC(=O)Nc1ccccc1 | -16% | 15% | 0% | -27% | 0%
O=C(N/N=C/c1ccccc1)c1n[nH]c2c1CCCC2 | -8% | -1% | 1% | -22% | -2%
COc1ccc(N/N=C(/C#N)S(=O)(=O)c2nsc(C)c2C#N)cc1 | -2% | 1% | ? | 4% | -13%
Clc1ccc2nc(-c3ccccc3)[nH]c2c1 | . | . | . | 11µM* | -6%[21.7 µM]
Cc1cc(NC(=O)CSc2ccc3nnc(-c4ccc(F)cc4)n3n2)no1 | 5% | -5% | -3% | -2% | 1%
c1ccc(CSc2ncnc3sccc23)cc1 | ? | -4% | 0% | -1% | ?
CCc1ccc(-c2cc(C(=O)Nn3cnnc3)c3ccccc3n2)cc1 | -50% | 3% | 4% | 8.9µM* | 0%
O=C(CCOc1ccccc1)N1CCN(S(=O)(=O)c2ccccc2F)CC1 | . | -5% | . | . | .
CSc1ccc(S(=O)(=O)N2CCC(C(=O)NCc3ccco3)CC2)cc1 | 10µM* | 6% | 3% | . | .
N#C/C(=C/c1ccc(N2CCOCC2)o1)c1ccc(Cl)cc1 | 1.3µM* | -29% | 2% | -1% | -16%
O=C1NC(=O)C(Cc2ccc(OCCN3COc4ccccc4C3=O)cc2)S1 (stereo not given) | . | . | . | . | 6%
Clc1ccccc1Nc1nnc(-c2ccncc2)s1 | -71% | -9% | 9% | 1.3µM* | 15%
N#Cc1ccc(OCC(=O)N2CCN(S(=O)(=O)c3cccs3)CC2)cc1 | 18µM* | -1% | -4% | 1% | 9%
C/C(=N\NC(=O)c1ccccc1O)c1cccs1 | -43% | -5% | 12% | 11µM* | 1%
SMILES | PKM2 activator | Tb PFK block | GALK inhibitor | KinaseGlo FLuc | CBFb-RUNX1 inh
CCCCN1CCC[C@H]1CNC(=O)c1cc(C#N)c2ccccc2c1OC | . | . | . | . | 12%
O=S(=O)(c1ccc2c(c1)OCCO2)N1CCC(n2cnc3cc(F)ccc32)CC1 | 7.1µM* | -2% | 2% | . | -3%
Cc1ccc(C(=O)Nc2sc3c(c2C(=O)O)CCCCC3)o1 | 2% | 5% | 5% | 7.9µM* | 28%
C[C@H]1CCCC2(CC[N+](C)(CCC[N+](C)(C)C)CC2)C1 (stereo not given in full) | . | . | . | -5%[7.66 µM] | .
O=c1c2ccccc2n(Cc2ccccc2F)c(=O)n1Cc1ccccc1F | -4% | -3% | 0% | 1% | 2%
CCCCCCCCC/C=C/CC1CC(=O)OC1=O (stereo not given) | . | . | . | . | 0%[21.7 µM]
c1ccc(CO[C@H]2NCCN2Cc2ccccc2)cc1 | . | . | . | -5%[7.66 µM] | .
Cc1cc(C(=O)O)ccc1-c1ccc(/C=C2\NC(=O)N(Cc3ccccc3Cl)C2=O)o1 | 20µM* | 3% | -3% | 5% | -6%
CCCCCCN1C=CC(=C2C(=O)c3ccccc3C2=O)C=C1 | -24% | -6% | 7% | 8.9µM* | 1%
Cc1ccc(-c2nn(-c3cccc(F)c3)cc2CN2CCN(c3ccccn3)CC2)o1 | 16µM* | -12% | -2% | 0% | -20%
COc1ccc(NC(=O)c2ccccn2)cc1 | -66% | -13% | 8% | 13µM* | 0%
Nc1ncnc2c1ncn2[C@@H]1O[C@H](COP(=O)(O)OP(=O)(O)OP(=O)(O)OP(=O)(O)OC[C@@H]2O[C@H](n3cnc4c(N)ncnc43)[C@@H](O)[C@@H]2O)[C@H](O)[C@H]1O | . | . | . | 4.5µM* | 7%
CCCn1c(N)c(C(=O)CSc2nc(C)cs2)c(=O)n(C)c1=O | 16µM* | -1% | -2% | -2% | 0%
CCc1nc2oc3cc(OC)ccc3c(=O)c2c(=O)n1Cc1ccco1 | 25µM* | ? | 3% | -3% | -8%
Cc1ccsc1/C=C1\CCc2ccccc2C1=O | -80% | -25% | 9% | 10µM* | -4%
Cc1ccc(CN(CC2CCCO2)C(=O)CN2C(=O)C(C(C)C)Oc3ccccc32)o1 (stereo not given) | 32µM* | 1% | 5% | -3% | -2%
N#C/C(=C\c1ccc(C#N)cc1)C(=O)c1ccccc1 | 22µM* | 21% | -1% | . | -1%
Cc1c(F)cccc1NS(=O)(=O)c1ccc2c(c1)c(=O)n(C)c(=O)n2C | 3.5µM* | 3% | 1% | 2% | 11%
CN=CC1=C(O)c2ccccc2C1=O | -3% | -5% | -3% | -1% | 1%
Cc1csc(NC(=O)c2cn3ccccc3n2)n1 | -57% | -29% | 18% | 10µM* | -6%
OC[C@@H]1OC(O)[C@H](O)[C@H](O)[C@H]1O (stereo not given in full) | . | . | . | . | 6%
COc1ccc(/C=N/Nc2nonc2N)c(OC)c1 | 9% | 3% | 6% | -1% | 2%
